# Many of the other results were omitted from the sample, so hits are more common in it than they were.
# Dicer inh: inhibitors of Dicer pre-microRNA processing, primary screen, biochemical, cat-ELCCA, chemiluminescence; cat-ELCCA pre-miR-21 Dicer processing; stronger effect = higher value; 6% of 47,000 active; z-score at 25 µM; Endoribonuclease Dicer (Homo sapiens), Q9UPY3; AID 1347074, 2019; in the data active = z-score above about 3, passing the limit was not always enough;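 also: plate controls were vehicle for no effect and no enzyme for full effect; higher signal means more uncleaved substrate so more Dicer inhibition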
# Active calls of the source: *.
SMILES,Dicer inh
CC(C)N=C(C(=O)NC(C)C)C(F)(F)F,0.51
COc1ccc(S(=O)(=O)NCCSc2nnnn2-c2ccccc2)cc1OC,1.75
Nc1nc(-c2ccccc2)cc(=O)[nH]1,0.66
O=C(O)c1cnn2c1NC(c1ccccc1)CC2C(F)(F)F (stereo not drawn),3.12*
Clc1ccc(-c2nnc3ccc4ccccc4n23)cc1,-2.78
COC(=O)C1=C(C)NC(C)=C(C(=O)OCC(C)C)C1c1ccccc1[N+](=O)[O-] (stereo not drawn),3.86*
Cc1ccc(/C(C#N)=C2C=C(Cl)/C(=N/O)C=C\2Cl)cc1,3.76*
Cc1ccc(S(=O)(=O)Nc2ccc(-c3cn4cccc(C)c4n3)cc2)cc1C,8.64*
CCOC(=O)c1c(N)oc2c(-c3ccc(C)cc3)c3c(C(=O)OCC)c(N)oc3cc12,-1.58
Cc1nonc1NC(=O)N1CCOCC1,5.94*
Cc1c(Cl)cccc1N1C(=O)C2C(c3ccccc3)OC3(C(=O)c4ccccc4C3=O)C2C1=O (stereo not drawn),0.46
O=c1sc2ccccc2n1CCOc1ccccc1Cl,0.54
CCOC(=O)c1cc(C)nc2ccc(Br)cc12,-0.87
O=C(c1ccc(C(F)(F)F)cc1)N1CCSC1COc1ccc([N+](=O)[O-])cc1 (stereo not drawn),1.13
COC(=O)c1cc(=O)n(-c2cc(C(F)(F)F)cc(C(F)(F)F)c2)[nH]1,0.48
Nc1ccc(-c2nc3ccc(C(=O)O)cc3s2)cc1,0.3
COC(=O)/C(C#N)=C/c1cc(Br)c(OC(C)=O)c(OC)c1,2.7
CCOC(=O)N1CCC(N/C=C(\C(C)=O)S(=O)(=O)c2ccc(Cl)cc2)CC1,-1.93
O=C(CC1(O)C(=O)Nc2ccc(Br)cc21)c1cccs1 (stereo not drawn),-1.85
Cc1cc(C(=O)CSc2nnc3ccccn23)c(C)n1-c1ccc(F)cc1,-1.52
N=C(N)SCc1ccccc1Cl,-0.65
CCC1CCC(C)N(C(=S)Nc2ccc(Cl)c(Cl)c2)C1 (stereo not drawn),0.9
O=S(=O)(Nc1ccccn1)c1ccc(C(F)(F)F)cc1Cl,-0.2
O=C(NCC1CCCO1)C1Sc2nnc(-c3ccccc3)n2NC1c1ccc(F)cc1 (stereo not drawn),-0.07
CC(=O)OC[C@H]1O[C@@H](Oc2ccccc2)[C@H](OC(C)=O)[C@@H](OC(C)=O)[C@H]1OC(C)=O,0.74
SMILES,Dicer inh
CC1CCN(c2oc(-c3cccs3)nc2S(=O)(=O)c2ccccc2)CC1,0.05
Cc1cc(C)c(S(=O)(=O)Nc2cccc3cccnc23)c(C)c1,4.47*
CCOC(=O)c1sc(-c2ccc(C(F)(F)F)cc2)nc1O,-0.27
COc1ccc(N2C(=O)C3C(c4ccccc4)OC4(C(=O)c5ccccc5C4=O)C3C2=O)cc1OC (stereo not drawn),-0.1
CSc1ccc(C2C3=C(Nc4c2c(=O)[nH]c(=O)n4C)c2ccccc2C3=O)cc1 (stereo not drawn),-1.06
O=C(Nc1cccc(C(F)(F)F)c1)c1cncc(C#Cc2ccccc2)c1,-2.38
O=C(CCCOc1ccccc1)Nc1ncn[nH]1,0.48
Nc1ccc2oc(-c3ccc(F)cc3)nc2c1,3.69*
Cc1csc2c(=O)sc(NC(=O)c3ccco3)nc12,0.15
O=c1[nH]nc(-c2ccccc2)nc1Cc1ccc(Cl)cc1,-3.24
CCOC(=O)CN1C(=O)C2CC=C(Cl)CC2C1=O (stereo not drawn),3.14*
CS/C(NCc1cccnc1)=C(/C#N)C(=O)C1CC1,-7.87
C[C@H](NS(=O)(=O)c1ccc(F)cc1)C(=O)O,5.26*
CC(C)Oc1cc(C(F)(F)F)nc2ccc(CSCCO)cc12,0.02
CCN1C(=O)C2(/C(=C(/O)c3ccc(F)cc3)C(=O)C(=O)N2CCN2CCOCC2)c2ccccc21 (stereo not drawn),5.7*
Cc1nc(-c2coc3c(C)c(O)c(CN(C)C)cc3c2=O)cs1,-0.18
O=C1c2cccc3cccc(c23)C(=O)N1CCNCCN1C(=O)c2cccc3cccc(c23)C1=O,1.21
CCCCC(=O)Nc1nc2ccccc2s1,-0.22
O=C(NCc1ccc(Cl)cc1)c1nn2c(C(F)(F)F)cc(-c3ccco3)nc2c1Cl,4.15*
Cc1csc(-c2cn(C(C)C)c(=O)n(Cc3ccccc3)c2=O)n1,-0.87
Cc1nc(N2CCN(c3ccccn3)CC2)nc2c1C(=O)CC(c1ccc(Cl)cc1)C2 (stereo not drawn),-0.26
COC(=O)c1c(C)sc2c(C(F)(F)F)cc(=O)[nH]c12,0.96
CCOC(=O)C1(C#N)C(c2ccccc2)C(c2cccs2)=NN1c1ccc([N+](=O)[O-])cc1 (stereo not drawn),-0.27
FC(F)(F)c1cccc(NC(=S)Nc2ccccc2)c1,0.93
Cc1nc(C)c(C(=O)NNC(=O)c2ccc(C(F)(F)F)cc2)s1,-0.39
SMILES,Dicer inh
O=C1NC(=O)c2cc(S(=O)(=O)NCCCO)cc3cccc1c23,-0.38
COc1cc2c(cc1OC)CN(C(=O)c1ccco1)CC2,4.99*
Cc1ccc(-c2nnc3c4cnn(-c5ccccc5)c4ncn23)cc1,0.47
O=C(NNC(=O)C(F)(F)F)c1cc2sccc2s1,1.74
CCNc1nc2ccc(Cl)cc2nc1NCC,4.63*
Cc1onc(-c2ccccc2Cl)c1C(=O)N1c2ccccc2NC(=O)CC1C (stereo not drawn),-0.09
COc1ccc(-c2nc3n(n2)C(=O)CC(c2cccs2)S3)cc1 (stereo not drawn),5.59*
O=C(O)CNC(=O)c1ccccc1Cl,-0.37
O=C(Nc1ncccc1OCc1ccc(Cl)c(Cl)c1)Nc1cccc2ccccc12,-0.85
COc1c(Cl)cccc1-c1cn2ccccc2n1,-1.57
Cc1ccc(C2CC(C(F)(F)F)n3ncc(C(=O)N(C)Cc4c(C)nn(C)c4C)c3N2)cc1 (stereo not drawn),-0.67
CSc1ccc(NC(=O)c2cc3c4c(sc3nc2N)CCCC4)cc1,-1.07
Fc1ccc(-c2nnc3ccc4ccccc4n23)cc1,-0.03
O=C(N/N=C/c1ccc(C(F)(F)F)cc1)c1nc2ccccc2nc1C(F)(F)F,-0.2
COc1cc(CN2CCN(Cc3ccco3)CC2)cc(OC)c1,0.39
CCOC(=O)C1(C(F)(F)F)N=C(N(CC)CC)Oc2c1c(C)nn2-c1ccccc1 (stereo not drawn),-0.63
COC(=O)CCCN1C(=O)c2cccc3cccc(c23)C1=O,3.6*
Cc1cc(C)c(S(=O)(=O)Nc2ccc(Br)c3cccnc23)c(C)c1,2.73
O=C(Oc1c(Cl)cc(Cl)c2cccnc12)c1cccs1,1.41
N#CCS(=O)(=O)Cc1ccc(Cl)cc1,-0.91
O=C(CNc1cc(C(F)(F)F)cc(C(F)(F)F)c1)c1ccc(Cl)cc1,1.22
Cc1cc(C)cc(NC(=O)Oc2ccccc2N2CCCCC2)c1,10.1
O=C(Nc1ccc(-c2ccccn2)s1)N1CCOCC1,-0.4
COC(=O)C1=C(C)NC2=C(C(=O)CCC2)C1c1cc([N+](=O)[O-])c(C)s1 (stereo not drawn),-1.87
COc1ccc(C2CC(=O)C3=C(C2)Nc2ccccc2NC3c2coc3ccccc3c2=O)cc1 (stereo not drawn),1.8
SMILES,Dicer inh
c1cc2c(cc1CNCc1ccc3c(c1)OCO3)OCO2,2.41
CCOC(=O)CNC(=O)c1nn(C)cc1[N+](=O)[O-],-0.69
CCOc1cc(C2C(C(=O)OCc3ccccc3)=C(C)NC3=C2C(=O)CCC3)ccc1O (stereo not drawn),-0.37
O=C(NC1CCCCC1)N1c2ccccc2Sc2ccccc21,-0.07
CC1=NN(c2ccccc2)C(=O)/C1=C1/SC(C(=O)c2ccccc2)=NN1c1ccc(Cl)cc1,-1.25
Cn1c(SCc2nc(-c3ccccc3)no2)nnc1C1CCCCC1,0.97
S=C(NNC(=S)NC1CC2C=CC1C2)Nc1ccccc1Cl (stereo not drawn),1.94
CN(C)CCN1CNc2c(c(=O)n(C)c(=O)n2C)C1,3.49*
CN(/N=C/c1ccccc1)c1ncc(C(F)(F)F)cc1Cl,1.26
